Laboratory results published in PubChem BioAssay AID1851 (National Center for Advancing Translational Sciences (NCATS), 2009).
Values joined by “and” are separate entries in the source; they are usually repeats but may differ in a detail not shown here. Equal values may be shown once. The campaign covered roughly 16,000 compounds. About 2,600 (16%) were called active. Inconclusive results (about 20%) are left out. Calls follow the shape of the dose curve; as a rule, active = well fitted curve in the direction sought with a large enough effect; inconclusive = small, poorly fitted or top-dose-only effect, or effect the other way; inactive = no such curve, though single readings can be large or run the other way. A selection follows.

molecular target: Cytochrome P450 2D6 (Homo sapiens) (UniProt P10635); assay: Cytochrome panel assay with activity outcomes; conditions: recombinant CYP, pro-luciferin dealkylation, luminescence, p450-cyp2d6; series mostly up to 57.1 µM; activity, negative = inhibition: at the top concentration
Sequence (P10635 whole entry, looked up): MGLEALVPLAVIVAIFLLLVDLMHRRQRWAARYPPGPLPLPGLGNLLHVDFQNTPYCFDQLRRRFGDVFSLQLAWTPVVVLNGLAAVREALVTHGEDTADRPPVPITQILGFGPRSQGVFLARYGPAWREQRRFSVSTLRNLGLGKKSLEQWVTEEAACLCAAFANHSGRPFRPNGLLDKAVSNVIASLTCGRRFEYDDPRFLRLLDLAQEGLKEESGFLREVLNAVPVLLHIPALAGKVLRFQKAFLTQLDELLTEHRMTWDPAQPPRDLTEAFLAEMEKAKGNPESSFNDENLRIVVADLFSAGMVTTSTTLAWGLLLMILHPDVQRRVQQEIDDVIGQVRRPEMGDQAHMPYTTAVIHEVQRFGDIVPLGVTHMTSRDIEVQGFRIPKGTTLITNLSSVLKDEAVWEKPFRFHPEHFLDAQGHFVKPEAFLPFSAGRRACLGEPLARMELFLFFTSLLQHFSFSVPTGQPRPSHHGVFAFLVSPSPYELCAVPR
% is scaled to controls: 0 for no effect and ±100 for the full control effect.

| Compound | activity, negative = inhibition | AC50 |
| --- | --- | --- |
| Cc1ccsc1/C=N/Nc1nc(Cl)c(Cl)cc1Cl | -15.6% (inactive) |  |
| N=C(N)SCc1ccc(Cl)cc1Cl (tested in a mixture with another compound) |  | 3.16 µM (active) |
| COc1ccc([C@@H]2Sc3ccccc3N(CCN(C)C)C(=O)[C@@H]2OC(C)=O)cc1 | -0.971% (inactive) |  |
| OC[C@@H]1O[C@H](O)[C@@H](Cl)[C@H](O)[C@@H]1O | 5.2% (inactive) |  |
| O=C(Oc1ccccc1N1C(=O)C2CCCCC2C1=O)c1ccccc1 (stereo not given) | -2.61% (inactive) |  |
| COc1cccc(C=NC=Nc2cccc(OC)c2)c1 | -0.017% (inactive) |  |
| O=C(O)NCC1CCCCC1 (tested in a mixture with another compound) |  | 3.98 µM (active) |
| COCc1nnc(NC(=O)CSc2ccc(C)cc2)s1 | -19.3% (inactive) |  |
| CCOc1nc(N2CCCCC2)nc(-n2cc(-c3ccccc3)nn2)n1 | 10.5% (inactive) |  |
| CC1(C)CC(=O)C2=C(C1)Nc1cc3c(cc1C2c1ccc(F)cc1)OCO3 (stereo not given) |  | 7.08 µM (active) |
| O=C1NCCc2c1[nH]c1ccccc21 | -6% (inactive) |  |
| Cc1ccc(S(=O)(=O)N[C@H]2COC(=O)C/C=C\[C@@H](C)COC(=O)C/C=C\[C@@H]2C)cc1 | 15.5% [at 11.4 µM] (inactive) and -2.8% [at 11.4 µM] (inactive) |  |
| COn1c(-c2ccccc2)nc2c1CCc1nonc1-2 | -10.9% (inactive) |  |
| CCc1ccccc1OC[C@@H](O)CN[C@H]1CCCc2ccccc21 | 5.6% (inactive) |  |
| CCOC(=O)N/N=C1/C[C@@H](O)[C@@H](O)[C@@H]2[C@@H]3C(=O)N(Cc4ccccc4)C(=O)[C@H]3CC[C@H]12 | 9.96% [at 11.4 µM] (inactive) |  |
| O=C1C2C3C=CC(CC3)C2C(=O)N1/N=C/c1ccccc1O (stereo not given) |  | inactive |
| FC(F)(F)c1cnc(/C=C/Nc2ccccc2Cl)c(Cl)c1 | 7.61% (inactive) |  |
| CC(C)c1ccc(O)c(NC(=O)c2ncn[nH]2)c1 | 2.24% (inactive) |  |
| COC(=O)c1[nH]c2ccc(Br)cc2c1NC(=O)CN1CCCc2ccccc21 | -30% (inactive) |  |
| Cc1sc(=NC(=O)c2ccco2)n(C)c1-c1ccc(F)cc1 | 8.56% (inactive) |  |
| CN(C)CCCN1CC(C(=O)O)CC1=O (stereo not given) | 19% (inactive) |  |
| O=C(c1ccccc1)N1CCSC1=S | 2.21% (inactive) |  |
| CCOC(=O)N1CCN(C(=O)c2cccn3c(=O)c4cc(Cl)ccc4nc23)CC1 | -19.7% (inactive) |  |
| COc1cccc(-c2cc(C(F)(F)F)nc(N3CCCCC3)n2)c1 | -11.8% (inactive) |  |
| CC(C)C(=O)Nc1cc2c(cc1C(=O)c1ccccc1)OCCO2 | -1.98% (inactive) |  |

| Compound | activity, negative = inhibition | AC50 |
| --- | --- | --- |
| COCCn1c(=O)c(-c2cc(F)cc(F)c2)nc2cnc(N3CCN(C)CC3)nc21 | -3.39% (inactive) |  |
| C#CCN(C)CCCOc1ccc(Cl)cc1Cl |  | 2 µM (active) and 398 nM (active) |
| COc1cccc(OCC(=O)NN=C2c3ccccc3-c3ccccc32)c1 | -15.9% (inactive) |  |
| COc1ccc(-n2c(=O)c(C)nc3cnc(Nc4ccccc4)nc32)cc1 | 3.53% (inactive) |  |
| CO/N=C/c1ccc(N2CCN(C(=O)c3ccc(Cl)cc3Cl)CC2)c([N+](=O)[O-])c1 | -12.7% (inactive) |  |
| S=C(NCCSCc1c(Cl)cccc1Cl)Nc1ccccc1 |  | 4.47 µM (active) |
| O=c1[nH]c(SCc2ccccc2[N+](=O)[O-])nc2nc[nH]c12 | -3.83% [at 11.4 µM] (inactive) |  |
| Cc1ccccc1-c1ccc2ncnc(N(C)C)c2c1 |  | 20 µM (active) |
| O=C(O)/C=C/C(=O)Nc1ccccc1-c1ccccc1 | 26.2% (inactive) |  |
| O=C(Nc1ccccc1Cl)c1ccn[nH]1 | -6.64% (inactive) |  |
| O=C(O)/C=C\C(=O)Nc1ccccn1 | 7.8% [at 11.4 µM] (inactive) |  |
| CN(C)c1ccc(-c2cc(NCc3ccccc3)ncn2)cc1 | -17.2% (inactive) |  |
| CC1=C(C#N)C(Nc2ccc(Cl)cn2)(C(F)(F)F)C(=O)N1 (stereo not given) | -11.3% (inactive) |  |
| O=C(NCCCN1CCN(Cc2ccccc2)CC1)C1CCN(S(=O)(=O)N2CCCC2)CC1 |  | 3.98 µM (active) |
| CC(C)Cn1c(SCC(=O)c2c(N)n(C)c(=O)n(C)c2=O)nc2ccccc21 | -5.6% (inactive) |  |
| CC(C)(C)c1cc2cccnc2n1Cc1cccc(F)c1 |  | 1.26 µM (active) |
| COC(=O)c1ccc(C(NC(=O)c2ccccc2)[C@]2(C)C[C@H]2C2CCCCC2)cc1 (stereo not given in full) | 3.73% (inactive) |  |
| COc1ccc(CCNC(=O)COC(=O)c2cnc(C)cn2)cc1 | -5.73% (inactive) |  |
| CCCCCN1CC(O)=C(c2nc(-c3ccc(Cl)cc3)cs2)C1=N | 28.4% (inactive) |  |
| COc1ccc(-n2nc3cc(C)c(NC(=S)NC(=O)c4ccccc4C)cc3n2)cc1 | 6.83% (inactive) |  |
| C[C@@H](C(=O)O)c1ccc(C(=O)c2cccs2)cc1 | -5.01% [at 25.6 µM] (inactive) |  |
| O=C(Nc1cccc(F)c1)Nc1ccccn1 | -28.3% (inactive) |  |
| O=C(O)CONC(=O)c1cc(OCC(F)(F)F)ccc1OCC(F)(F)F | 20.2% (inactive) |  |
| CCOC(=O)c1ccc(-c2ccc(/C=C(\C#N)C(=O)NCC3CCCO3)o2)cc1 (stereo not given) | -17.3% (inactive) |  |
| COCCn1c(=O)c(C)nc2cnc(Oc3ccc(OC)cc3)nc21 | -8.18% (inactive) |  |
